Source: PubChem (National Center for Advancing Translational Sciences (NCATS))
IMPase inh: cell-permeable inhibitors of inositol monophosphatase (IMPase); AID 901; 120,000 tested, under 10 active; CHO-M1 cells, IP1 accumulation, HTRF TR-FRET ratio; P97697; inhibition (IP1 accumulation), % at 46.1 µM; active = well fitted curve in the direction sought with a large enough effect in the signal ratio, not every such curve was filed as active; inconclusive = small, poorly fitted or top-dose-only effect, or a change in a side signal; inactive = no such curve, though single readings can be large or run the other way; the % refers to the signal ratio;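 note: cells stimulated with carbachol in lithium chloride buffer; plate controls were DMSO basal wells for no effect and reference inhibitor wells for full effect; higher means more IMPase inhibition seen as more IP1 and lower FRET ratio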
Target sequence (P97697 whole entry, looked up): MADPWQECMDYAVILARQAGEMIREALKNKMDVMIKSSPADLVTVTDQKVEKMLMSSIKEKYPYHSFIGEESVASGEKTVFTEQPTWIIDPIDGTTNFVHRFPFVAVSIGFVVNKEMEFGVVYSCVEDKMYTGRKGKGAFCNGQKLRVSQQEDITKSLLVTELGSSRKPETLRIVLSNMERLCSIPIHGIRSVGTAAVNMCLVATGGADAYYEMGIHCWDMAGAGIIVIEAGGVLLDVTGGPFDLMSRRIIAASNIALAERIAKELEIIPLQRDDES
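Carbachol-driven Gq signalling in CHO-M1 cells (2000/well) generates IP1. Compounds that block IMPase raise IP1 and so reduce the FRET signal from Eu-anti-IP1 and d2-IP1 after a 10 min room-temperature lysis.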
ALDH1A1 block: ALDH1A1 (human) enzyme inhibition. P00352. Purified ALDH1A1, NADH fluorescence, propionaldehyde substrate. Potency, µM (series often up to 75.3 µM), for the others: at the top dose activity, negative = inhibition, usual class: inhibitors. 220,000 compounds, 7.3% hits; active = well fitted inhibition curve with a large enough effect, not every such curve was filed as active; inconclusive = small, poorly fitted or top-dose-only effect, or another doubt; inactive = no such curve, though single readings can be large or run the other way;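 note: potency is the fitted concentration of half-maximal effect; plate controls were no enzyme wells and a reference inhibitor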
HttQ103 aggreg: inhibitors of mutant huntingtin aggregate formation in PC12 cells; AID 1688; PC12 HttQ103-GFP aggregates, Acumen cytometry, 40 h; 220,000 compounds, 1.1% hits; Potency, µM (series often up to 46.1 µM), inactives show at the top dose activity change, negative = inhibition, usual class: inhibitors; note: potency is the fitted concentration of half-maximal effect; % is set by controls: 0 for no effect and ±100 for the full control effect; nearly all actives have a fitted effect of over 60% in size
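Aggregate formation scored by laser-scanning cytometer (488 excitation, 500–530 emission) in lysed PC12 cells expressing Q103-GFP after 100 nM tebufenozide induction; library tested in dose series, with ATPLite reagent added in the multiplex.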
HTT cytoprotect: protects HTT-Q103 PC12 cells, measured by ATP; AID 1471; 230,000 compounds, 0.14% hits; PC12 HTT-Q103 induced, cytoprotection, ATP luminescence, 40 h; Potency, µM (doses to about 56.4 µM), inactives show cytoprotection (ATP increase), hits mostly activators; note: potency is the fitted concentration of half-maximal effect; % of control where 0% means no effect; nearly all actives have a fitted effect of over 45% in size
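Compounds were screened for protection of PC12 cells against cell death after tebufenozide induction (100 nM final) of mutant Huntingtin exon 1 (Q103) fused to GFP.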
IMPase Li inh: IMPase inhibition in cells with lithium potentiation; Potency, µM (titrated, usually from 59.4 µM), for inactives: at the highest dose activity, negative = IMPase inhibition, hits mostly inhibitors; CHO-M1 cells, IP1 TR-FRET (IP-One), carbachol + lithium; 210,000 compounds, 0.35% hits;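 note: IP1 builds up when IMPase is blocked and the TR-FRET signal falls; potency is the fitted concentration of half-maximal effect; plate controls were basal vehicle for no effect and high inhibitor control for full effect; nearly all actives have a fitted effect of over 50% in size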
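Concentration–response in CHO-M1 cells, lithium-potentiated; 30 min at 37C. IP1 detected by competitive TR-FRET after 10 min lysis at RT. Hill-fitted AC50.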
HPGD block: inhibitors of human 15-hydroxyprostaglandin dehydrogenase (HPGD) | P15428 | purified HPGD, NADH fluorescence kinetic, PGE2 substrate | Potency, µM, without a hit: top-dose activity change, negative = inhibition, usual class: inhibitors | 150,000 compounds, 4.3% hits | AID 894; active = well fitted inhibition curve with a large enough effect, not every such curve was filed as active; inconclusive = small, poorly fitted or top-dose-only effect, or another doubt; inactive = no such curve, though single readings can be large or run the other way; note: potency is the fitted concentration of half-maximal effect; % is set by controls: 0 for no effect and ±100 for the full control effect
Target sequence (P15428 whole entry, looked up): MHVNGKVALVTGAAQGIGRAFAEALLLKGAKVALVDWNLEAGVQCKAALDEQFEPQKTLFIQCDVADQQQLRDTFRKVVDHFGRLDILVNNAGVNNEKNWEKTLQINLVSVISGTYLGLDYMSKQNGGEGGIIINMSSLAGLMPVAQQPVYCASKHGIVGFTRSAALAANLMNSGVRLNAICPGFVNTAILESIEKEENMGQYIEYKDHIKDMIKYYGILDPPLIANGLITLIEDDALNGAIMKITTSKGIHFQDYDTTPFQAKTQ
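20 nM HPGD preincubated 15 min at room temperature with compound in 50 mM Tris-HCl pH 8, 0.01% Tween 20. Started with 1 mM NAD+ and 30 uM prostaglandin E2; NADH fluorescence (360/450 nm) read 5 times over 30-s intervals, last minus first.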
The depositor's hits bear a star; ? = inconclusive; · = not tested or not shown; [ ] = another dose, or the depositor's remark. Only some compounds are listed: those with a hit (about 9.4% of all), similar ones and a draw of the others. Unless noted, calls come from the whole dose curve; as a rule, active = well fitted curve in the direction sought with a large enough effect; inconclusive = small, poorly fitted or top-dose-only effect, or another doubt; inactive = no such curve, though single readings can be large; an effect the other way counts as inactive or inconclusive.

SMILES	IMPase inh	ALDH1A1 block	HttQ103 aggreg	HTT cytoprotect	IMPase Li inh	HPGD block
O=C(CCl)NC1(C(F)(F)F)C(=O)Nc2c1c(=O)[nH]c(=O)n2-c1ccccc1 (centres undefined)	·	·	3.3%[9.22 µM]	5.0%[10 µM]	·	·
CC(C)c1ccc(C(=O)Nc2ccc(-c3nc4ccccc4s3)c(Cl)c2)cc1	2.5	·	·	·	·	·
O=C(c1ccccc1)C1CN(Cc2ccccc2)CCC1(O)c1ccccc1 (centres undefined)	·	0.224µM*	-5.3%[9.22 µM]	-9.8%[10 µM]	21.1%	·
COC(=O)CC1C(C)(C)C2(O)OC34CC2C(=O)[C@@]1(C)C3CC[C@]1(C)C4=CC(=O)OC1c1ccoc1 (some centres undefined)	·	8.6%	·	-31.4%	5.6%	?
NC(=S)Nc1cc2ccccc2c2ccccc12	-13.1	0.398µM*	-16.9%	-8.9%	-8.1%[38.3 µM]	-8.0%
C/C(=N\Nc1ccc2nncn2n1)c1ccc(Br)s1	·	·	-2.7%[9.22 µM]	19.0%[10 µM]	·	·
O=C(O)Cc1sc(-c2ccc(Cl)cc2)nc1-c1ccccc1	-15.9	?	6.2%	-20.3%	?	?
CCc1ccc(OCC(=O)N(Cc2ccc(Cl)cc2)C2CCS(=O)(=O)C2)cc1 (centres undefined)	-1.8	·	·	·	·	·
CC1CCc2nc(NC(=O)CN3CCN(c4ccccc4)CC3)sc2C1 (centres undefined)	2.6	?	-0.4%	-10.8%[0.074 µM]	34.6%[38.3 µM]	-0.9%
CCOC(=O)c1nnn(-c2nonc2N)c1CSc1ccc(C)cc1	10.4	4.47µM*	8.3%	5.9%	16.8%[38.3 µM]	-23.1%
COc1ccc(-c2[nH]c(-c3ccc(Cl)cc3)nc2SCC(=O)NCC2CCCO2)cc1 (centres undefined)	5.2	·	·	·	·	·
COc1ccc(CCNC(=O)c2ccc3c(=O)n(Cc4ccco4)c(=S)[nH]c3c2)cc1OC	3.4	2.51µM*	10.6%	-13.3%	-26.7%[38.3 µM]	-18.1%
Cc1ccc(S(=O)(=O)N(C(=O)c2ccncc2)c2ccc(OC(=O)c3ccncc3)c3ccccc23)cc1	17.6	3.98µM*	?	5.7%[10 µM]	22.1%	20µM*
COc1cccc2cc(C(=O)C3=C(O)C(=O)N(CCN(C)C)C3c3ccc(Cl)cc3)oc12 (centres undefined)	·	·	-3.7%[9.22 µM]	2.8%[10 µM]	·	·
O=C1/C(=C/c2ccncc2)SC(=S)N1C1CCS(=O)(=O)C1 (centres undefined)	4.4	22.4µM*	?	-69.6%	14.0%[38.3 µM]	-23.9%
O=C(C1CCN(c2ncnc3c2sc2cccc(F)c23)CC1)N1CCCC1	·	·	3.2%[9.22 µM]	-1.8%[10 µM]	·	·
COc1ccc(S(=O)(=O)N=Nc2c(O)[nH]c3ccccc23)cc1	·	25.1µM*	-11.1%	-34.6%	1.8%	·
O=C(Nc1nnc(C2CC2)s1)c1cc2c(s1)CCCCCC2	1.4	?	0.0%	-21.7%	10µM*	?
CCC(=O)c1ccc(OCCSc2ncccn2)cc1	3.7	-5.7%	-20.1%	-37.1%[10 µM]	6.3%[38.3 µM]	31.6µM*
CCOCc1nnc(NC(=O)c2cc(Cl)ccc2OC)s1	-3.9	?	-3.6%	7.9%	21.8%[38.3 µM]	14.1µM*
CCN(CC)c1ccc(-n2c(C)c(C(C)=O)c(C(C)=O)c2C)cc1	20.3	?	22.4µM*	-8.4%[0.074 µM]	4.0%[38.3 µM]	-4.8%
Nc1nc(N)nc(CCCCc2nc(N)nc(N)n2)n1	·	·	·	-17.0%[10 µM]	·	·
Cn1cccc1/C=C1\SC(=S)N(Nc2ccccc2)C1=O	·	3.55µM*	16.6%[9.22 µM]	-12.5%[10 µM]	·	·
CCSc1nc(N2CCOCC2)c2c(c1C#N)CCCC2	1.0	22.4µM*	?	-57.7%	·	·
NC[C@H]1O[C@H](n2cnc3c(N)ncnc32)C[C@@H]1O	·	-6.0%[13.5 µM]	·	-5.1%[10 µM]	-6.9%	-10.8%
COCc1cc(C)nc2sc(C(=O)Nc3cc(C)ccc3F)c(N)c12	-8.8	·	·	·	·	·
Cc1cc(CNC(=O)[C@H](C)[C@H]2C[C@]2(C)[C@H](NC(=O)OCc2ccccc2)c2ccccc2)nn1C	·	3.98µM*	·	-41.9%	-22.7%	-8.8%
CNc1ncnc2ccc(-c3ccc4c(c3)OCO4)cc12	·	-11.1%	·	-3.5%	1.2%	·
